Only a selection was taken, and hits are over-represented in it overall.
VCAM1 TNFa pot: potentiators of TNFa-induced VCAM1 expression, primary screen, imaging, HUVEC, TNFa stimulus, immunofluorescence. HUVEC TNFa-stimulated VCAM-1 immunofluorescence, high-content imaging; scaled per plate to unstimulated/TNFa-only wells. activation, % at 2 µM. actives 0.19% (n = 93,000). AID 808, 2007;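 active means activation above the screen mean plus 3 SD, with well images confirming the hit on visual review, cut at about 28% in these data, passing the limit was not always enough; inconclusive means activation above that limit but images do not confirm it; inactive means activation not above that limit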;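 further: signal is the number of cytoplasmic VCAM-1 stained grains per positive cell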
VCAM1 pot confirm: potentiators of TNFa-induced VCAM1 expression, confirmation, imaging, HUVEC, triplicate retest; shares compounds with VCAM1 TNFa pot; HUVEC TNFa-stimulated VCAM-1 immunofluorescence imaging; activation, % at 2 µM; 230 tested, under 10 active;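 active means activation above 30% in triplicate retests at 2 µM, then confirmed by visual review of the well images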;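 further: scaled per plate between unstimulated and TNFa-stimulated DMSO control wells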
An asterisk follows results filed as active; ? = inconclusive.

SMILES	VCAM1 TNFa pot	others
COc1cc(OC)cc(C(=O)N2CCN(C(=O)c3ccc(OC)c(OC)c3)CC2)c1	-1.6
COc1cc(NC(=O)NS(=O)(=O)c2ccc(C)cc2)cc(OC)c1	59.7*	VCAM1 pot confirm=-23.2
COc1cccc(C(=O)NC2CCN(CC(=O)NCc3ccccc3OC)CC2)c1	5.6
CC(C(N)=O)N1C(=O)C2C3C=CC(C3)C2C1=O (stereo unspecified)	1.3
COc1cccc(C(=O)Nc2cccc(-c3nc4ncccc4o3)c2C)c1	-94.0
COC(=O)c1c(NC(=O)Cc2ccccc2)sc(C)c1C	-0.3
O=C(COC(=O)c1cccnc1Cl)c1cccc(Cl)c1	-2.8
COc1ccc(OCC(=O)Sc2ccc(C)cc2)cc1	7.4
COc1ccc(-c2c3c(=O)n(C)c(=O)n(C)c3cn2N2CCOCC2)cc1	-2.6
O=C(CN1C(=O)c2cccnc2C1=O)c1ccccc1	7.8
Cc1ccsc1C(=O)NC(C)c1ccc2c(c1)OCO2 (stereo unspecified)	-11.6
Cc1ccc(-n2c(N)c(C(=O)N3CCN(C)CC3)sc2=S)cc1	6.6
CCOC(=O)N1CCN(C(=O)c2cc(S(=O)(=O)N3CCCC3)cn2C)CC1	4.1
CCOc1ccc2sc(NS(=O)(=O)c3ccc(OC)c(OC)c3)nc2c1	60.7*	VCAM1 pot confirm=-17.9
Cc1nc2ccccc2n1CC(=O)NCc1ccccc1	-7.9
CCOC(=O)C1CCN(c2c(NCCCN(CC)c3ccccc3)c(=O)c2=O)CC1	-24.1
CCn1c(COc2ccc3c(c2)OCO3)nnc1SCC(=O)O	7.4
COc1ccc(-c2cc(=O)[nH]c(NCc3ccccc3)n2)cc1	-100.0
Cc1cc(C)n(C(=O)c2ccc(NC(=O)C3COc4ccccc4O3)cc2)n1 (stereo unspecified)	-98.0
COc1cc2c3c(c1)-c1c(sn(-c4cc(OC)ccc4OC)c1=S)C(C)(C)N3C(=O)C2=O	5.7
COc1ccc(S(=O)(=O)n2cnc3cc(C)c(C)cc32)cc1C	4.1
O=C(CCSc1nnc(-c2ccco2)o1)Nc1ccccc1	44.1*	VCAM1 pot confirm=-15.8
CCOC(=O)CNC(=O)CSc1nc2sc(C)c(C)c2c(=O)n1C	-4.4
COc1ccccc1S(=O)(=O)Cc1ccc(C(=O)NCc2cccnc2)o1	1.5
CCOC(=O)c1cc(-c2ccc(OC)cc2F)nc2c1c(C)nn2CCC#N	33.6*	VCAM1 pot confirm=-15.1
SMILES	VCAM1 TNFa pot	others
O=C(CSc1nnc(COc2ccccc2)n1Cc1ccco1)Nc1ccc2c(c1)OCCO2	-32.2
COc1ccc(CSc2nc3ccccc3[nH]2)cc1	-35.3
O=c1oc(-c2cccs2)nc2sc3c(c12)CCCCC3	36.8*
CC(C)(C)NC(=O)Cn1c(SCC(N)=O)nc2ccccc21	-1.0
Cc1ccccc1S(=O)(=O)Nc1nc2ccccc2nc1NCCO	-9.2
O=S(=O)(NCc1ccccc1)c1ccc(S(=O)(=O)N(Cc2ccccn2)C2CCCC2)cc1	?	VCAM1 pot confirm=-12.9
Cn1c(CSc2nc3ccccc3s2)nnc1SCC(=O)NCc1ccccn1	-7.1
Cc1ccc(-c2cc(=O)[nH]c3ccccc23)cc1	18.3
O=c1cc(N2CCN(c3ccccc3)CC2)[nH]c(=O)n1-c1ccccc1Cl	6.4
CN(Cc1ccccc1)S(=O)(=O)c1ccc(NC(=S)NC(=O)C2CCCC2)cc1	-47.9
CCOC(=O)Cc1csc(NC(=O)COc2ccccc2OCC)n1	4.2
Cc1ccc(SC(c2ccc(C)cc2)C(Cn2cncn2)C(=O)c2ccccc2)cc1 (stereo unspecified)	-7.6
CC(O)Cc1nsc(NC(=O)c2cccs2)n1 (stereo unspecified)	-3.9
CC1CCCN(C(C(=O)Nc2ccc3c(c2)OCO3)c2ccccc2)C1 (stereo unspecified)	-3.2
O=S(=O)(Cc1cc(Sc2ccc(Cl)cc2)nc(-c2ccccc2)n1)c1ccccc1	50.1*	VCAM1 pot confirm=-20.0
O=C(NCc1ccco1)c1ccc(S(=O)(=O)c2cccc(S(=O)(=O)N3CCOCC3)c2)cc1	?	VCAM1 pot confirm=-21.4
CCCCOCCCNC(=O)c1cccs1	-89.5
Cc1ccc(/C=C2/SC(=S)N(CC(=O)Nc3ncc(Cc4ccc(C)cc4)s3)C2=O)cc1	0.0
CCC(=O)Nc1sc2c(c1C(N)=O)CCC2	113.9*	VCAM1 pot confirm=-8.2
COc1ccc(Cc2nn3c(Cn4nnc5ccccc54)nnc3s2)cc1	-4.2
O=C1CCCC2=C1C(c1ccc(Cl)cc1)N1C(=O)CCSC1=N2 (stereo unspecified)	-16.8
O=C(Cc1ccccc1)N/N=C/c1ccccc1OCc1ccc(Cl)cc1	-1.0
CCn1c(CNC(=O)c2cccs2)nnc1SCC(=O)NCCc1ccccc1	-5.2
N#Cc1cc(Oc2ccccc2)c(-n2nnc3ccccc32)cc1C#N	27.2
O=S1CC/C(=N\O)c2ccccc21 (stereo unspecified)	14.4
SMILES	VCAM1 TNFa pot	others
CCCCC1(CCCC)NC(=S)N(Nc2ccc(C)cc2)C1=O	-6.6
Cn1c(CN2CCCC2)nc2cc(NS(=O)(=O)c3ccc(Cl)cc3)ccc21	3.7
Cc1cc(NC(=O)CSc2nc(-c3ccco3)cc(C(F)(F)F)n2)no1	-52.7
CCC(C)COC(=O)C(C#N)c1nc2ccccc2nc1N1CCCCC1 (stereo unspecified)	36.0*	VCAM1 pot confirm=-17.4
Cc1cc(C)c2nc(C(F)(F)F)nc(N3CC(C)OC(C)C3)c2c1 (stereo unspecified)	3.5
COc1ccc(NC(=O)C2CCN(S(=O)(=O)c3cccc4cccnc34)CC2)cc1	-4.9
COc1ccc(NC(=O)c2cnc(C)cn2)cc1-n1cnnn1	2.2
COc1cc(NC(=O)c2ccc(COCC(F)(F)F)o2)cc(OC)c1OC	-50.4
N#CC1=C(N)Oc2c(ccc3ccccc23)C1c1cccs1 (stereo unspecified)	-79.6
Cc1cc(NCCN(C)C)n2nc(-c3cccs3)cc2n1	40.9*	VCAM1 pot confirm=-10.3
CCOC(=O)COc1ccc(S(=O)(=O)NCCC2=CCCCC2)cc1	48.1*	VCAM1 pot confirm=-6.4
CCn1cc(Br)c(C(=O)NCc2ccco2)n1	-5.4
COc1ccc(Cc2ccc(OC)c(N)c2)cc1N	-11.1
CCOC(=O)N1CCC(NC(=O)c2cc(S(=O)(=O)N3CCCC3)cn2C)CC1	42.7*	VCAM1 pot confirm=-4.8
Cn1cc(Br)c(C(=O)NC2C3CC4CC(C3)CC2C4)n1 (stereo unspecified)	8.9
O=C(Nc1ccc(Cl)cn1)C1CCCN1S(=O)(=O)c1cccc2ccccc12 (stereo unspecified)	31.2*	VCAM1 pot confirm=-11.9
NC(=O)c1c(NC(NC(=O)c2ccco2)(C(F)(F)F)C(F)(F)F)sc2c1CCCC2	-16.6
COc1ccc(OCCOC(=O)c2cccc(-n3cnnn3)c2)cc1	-2.7
O=C(N/N=C/C(Br)=C/c1ccccc1)c1n[nH]c2c1CCC2	-90.8
CC/C(=C\C(=O)c1ccncc1)Nc1ccc(Br)cc1	24.2
CCn1c(=O)c2cc(C(=O)Nc3cc(C)on3)sc2c2ccccc21	2.1
O=C(Nc1ccc2nsnc2c1)NC1CCCCC1	56.9*	VCAM1 pot confirm=-5.8
CCN(C(=O)CSc1nc2ccccc2n1CCc1ccccc1)C1CCS(=O)(=O)C1 (stereo unspecified)	-0.2
Cc1ccc(S(=O)(=O)NC(=O)Nc2cc(C)ccc2F)cc1	1.7
CCCSc1nc2c(c(=O)[nH]c(=O)n2C)n1C	-3.9
CCOc1ccc(CN(CCO)CCO)cc1[N+](=O)[O-]	-6.1
Cc1ccccc1/C(N)=N/OC(=O)/C=C/c1ccccc1	38.0*	VCAM1 pot confirm=-12.8
